According to PubChem BioAssay:
Active and inactive are the calls of the source.

Assays:
[1] = tested on: Plasmodium falciparum Sir2 (PF13_0152, Sir2A); assay: pfSir2 binders on small-molecule microarrays, primary screen, biochemical, small-molecule microarray, 635 nm fluorescence (AID 1098); conditions: small-molecule microarray binding, fluorescence 635 nm; higher = more signal;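 further: score merges spot fluorescence intensity with its signal-to-noise ratio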
[2] = small-molecule microarray binders of probe aDKK1, primary screen, biochemical, biotinylated probe, 635/667 nm fluorescence (AID 1099); conditions: higher = more signal;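 further: score merges 667nm spot fluorescence with signal to noise across triplicate slides; reference of the scale not given here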
[3] = small-molecule microarray binders of probe aCHRDL2, primary screen, biochemical, biotinylated probe, 635/667 nm fluorescence (AID 1100); conditions: higher = more signal
[4] = splicing luciferase reporter signal modulators, primary screen, spliceosome inhibition project, cell-based, HEK293, splice +/- reporter (AID 1101); conditions: luminescence, 24 h, higher = more signal, called active from +8 up or from −8 down;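 further: HEK293 cells carrying a splicing-competent luciferase reporter gene; test concentration not given here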
[5] = target: Fibroblast growth factor 10 (Homo sapiens) (UniProt O15520); assay: FGF10 binders on small-molecule microarrays, primary screen, biochemical, small-molecule microarray, 635 nm fluorescence (AID 1102); conditions: FGF10 binding, fluorescence 635 nm, higher = more signal
Chain of Fibroblast growth factor 10 (Homo sapiens) (O15520 whole entry, looked up): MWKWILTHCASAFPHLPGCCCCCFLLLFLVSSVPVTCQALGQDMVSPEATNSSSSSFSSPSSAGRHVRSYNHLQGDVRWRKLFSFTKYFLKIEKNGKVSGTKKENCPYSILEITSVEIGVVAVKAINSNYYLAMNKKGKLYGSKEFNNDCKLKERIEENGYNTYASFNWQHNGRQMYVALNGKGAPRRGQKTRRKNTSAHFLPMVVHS

[6] = tested on: glycogen synthase kinase-3 (GSK3A per assay name; protocol says GSK3B); assay: GSK3 binders on small-molecule microarrays, primary screen, biochemical, small-molecule microarray, 635 nm fluorescence, GSK3A (AID 1103); conditions: small-molecule microarray binding, fluorescence 635 nm; higher = more signal; further: the record names both GSK3A and GSK3B
[7] = target: Epidermal growth factor receptor (Homo sapiens) (UniProt P00533); assay: EGFR binders on small-molecule microarrays, primary screen, biochemical, small-molecule microarray, 635 nm fluorescence (AID 1104); conditions: EGFR binding, higher = more signal;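 further: score merges 667 nm emission intensity with spot signal to noise over triplicate slides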
Chain of Epidermal growth factor receptor (Homo sapiens) (P00533 whole entry, looked up): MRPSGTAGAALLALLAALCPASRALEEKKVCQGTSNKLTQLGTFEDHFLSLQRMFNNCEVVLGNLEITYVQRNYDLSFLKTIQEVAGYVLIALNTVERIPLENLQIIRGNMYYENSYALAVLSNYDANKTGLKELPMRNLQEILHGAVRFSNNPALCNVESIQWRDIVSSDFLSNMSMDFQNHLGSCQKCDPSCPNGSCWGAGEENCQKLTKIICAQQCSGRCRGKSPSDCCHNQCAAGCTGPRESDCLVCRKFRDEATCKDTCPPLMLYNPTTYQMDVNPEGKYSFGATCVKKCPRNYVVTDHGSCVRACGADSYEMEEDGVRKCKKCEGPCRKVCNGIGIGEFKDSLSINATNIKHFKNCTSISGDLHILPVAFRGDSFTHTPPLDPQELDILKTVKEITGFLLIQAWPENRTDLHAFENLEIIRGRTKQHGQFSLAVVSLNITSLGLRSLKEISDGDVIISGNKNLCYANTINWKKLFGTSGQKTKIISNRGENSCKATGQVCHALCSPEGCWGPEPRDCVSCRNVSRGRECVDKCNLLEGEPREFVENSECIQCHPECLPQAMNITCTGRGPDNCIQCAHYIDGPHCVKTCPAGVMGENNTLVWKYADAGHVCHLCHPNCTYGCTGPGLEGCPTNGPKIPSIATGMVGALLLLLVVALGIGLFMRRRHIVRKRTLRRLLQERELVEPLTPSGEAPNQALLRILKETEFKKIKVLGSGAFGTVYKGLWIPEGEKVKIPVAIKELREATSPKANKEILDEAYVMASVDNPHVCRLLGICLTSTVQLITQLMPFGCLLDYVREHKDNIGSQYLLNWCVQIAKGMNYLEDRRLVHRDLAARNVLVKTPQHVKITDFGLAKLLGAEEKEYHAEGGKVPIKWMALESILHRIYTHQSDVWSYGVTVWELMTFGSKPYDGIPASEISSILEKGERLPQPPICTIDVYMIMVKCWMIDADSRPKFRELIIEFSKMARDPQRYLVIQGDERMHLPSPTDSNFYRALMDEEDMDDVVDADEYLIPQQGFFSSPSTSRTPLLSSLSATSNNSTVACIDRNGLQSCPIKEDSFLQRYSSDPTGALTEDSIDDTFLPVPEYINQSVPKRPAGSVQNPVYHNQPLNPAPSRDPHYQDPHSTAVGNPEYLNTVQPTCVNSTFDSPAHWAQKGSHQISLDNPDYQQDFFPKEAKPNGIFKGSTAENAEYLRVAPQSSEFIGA

[8] = target: Follistatin-related protein 3 (Homo sapiens) (UniProt O95633); assay: FSTL3 binders on small-molecule microarrays, primary screen, biochemical, small-molecule microarray, 635 nm fluorescence (AID 1105); conditions: FSTL3 binding, higher = more signal;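 further: score merges emission near 667 nm and signal to noise per printed spot across three slides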
Chain of Follistatin-related protein 3 (Homo sapiens) (O95633 whole entry, looked up): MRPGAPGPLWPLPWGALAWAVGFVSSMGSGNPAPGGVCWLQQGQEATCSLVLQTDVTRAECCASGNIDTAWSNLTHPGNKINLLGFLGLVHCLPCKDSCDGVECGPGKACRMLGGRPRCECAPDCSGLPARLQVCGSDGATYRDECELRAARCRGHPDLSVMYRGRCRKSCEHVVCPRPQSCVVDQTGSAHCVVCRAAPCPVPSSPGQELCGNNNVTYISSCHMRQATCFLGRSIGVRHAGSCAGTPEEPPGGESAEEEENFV

[9] = target: Dickkopf-related protein 1 (Homo sapiens) (UniProt O94907); assay: DKK1 binders on small-molecule microarrays, primary screen, biochemical, small-molecule microarray, 635 nm fluorescence scan (AID 1106); conditions: DKK1 binding, higher = more signal;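 further: score merges emission near 667 nm with signal to noise over three replicate slides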
Chain of Dickkopf-related protein 1 (Homo sapiens) (O94907 whole entry, looked up): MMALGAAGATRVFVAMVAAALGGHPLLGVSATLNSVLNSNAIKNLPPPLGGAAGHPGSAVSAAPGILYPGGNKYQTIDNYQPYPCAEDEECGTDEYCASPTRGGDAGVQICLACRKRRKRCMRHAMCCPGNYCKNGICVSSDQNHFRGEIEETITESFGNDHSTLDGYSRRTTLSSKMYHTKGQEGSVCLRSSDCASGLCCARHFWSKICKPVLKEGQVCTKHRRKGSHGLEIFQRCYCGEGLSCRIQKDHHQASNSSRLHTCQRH

[10] = tested on: Inhibin beta A chain (activin A); assay: INHBA (activin A) binders on microarrays, primary screen, biochemical, small-molecule microarray, 635 nm fluorescence scan (AID 1107); conditions: small-molecule microarray binding, higher = more signal;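 further: mouse activin A protein probed at 4.33 µg/mL on printed slides; score merges bound-protein fluorescence near 667 nm with spot signal-to-noise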

Structure (SMILES)	composite z-score [1]	composite z-score [2]	composite z-score [3]	z-score [4]	composite z-score [5]	composite z-score [6]	composite z-score [7]	composite z-score [8]	composite z-score [9]	composite z-score [10]
CCCNC(=O)[C@@]1(c2ccc([N+](=O)[O-])cc2)CC(=O)N(C2CCCCC2)[C@@H]1c1ccc(CO)cc1	0.472	0.175	0.39	-0.867 (inactive)	0.946	1.22	0.237	0.869	0.301	0.254
COC(=O)C(CC#Cc1ccc2c(c1)[C@]1(C(=O)N2)[C@H](C(=O)N2CCN(c3ncccn3)CC2)[C@H]2C(=O)O[C@H](c3ccccc3)[C@H](c3ccccc3)N2[C@@H]1c1ccc(OCCO)cc1)C(=O)OC	1.22	0.0224	-0.0434	-0.152 (inactive)	1.17	0.994	0.68	1.39	0.612	0.0693
Cc1ccc(S[C@]2(C(=O)NCC(F)(F)F)CC(=O)N(Cc3ccccc3C(F)(F)F)[C@@H]2c2ccc(CO)cc2I)cc1	1.46	-0.255	0.956	-0.0164 (inactive)	-1.34	-1.49	-1.96	-1.28	-1.7	0.283
COCCOC(=O)N1C(=O)[C@@]2(c3cc(C#CC4=CCCCC4)ccc31)[C@H](C(N)=O)[C@H]1C(=O)O[C@H](c3ccccc3)[C@H](c3ccccc3)N1[C@@H]2c1ccccc1OCCO	1.46	0.195	0.367	-1.88 (inactive)	1.24	1.32	0.32	0.733	0.707	0.455
CC1CC/C=C\[C@H]2OC34C=CCN(c5ccc(Cl)cc5)C(=O)[C@H]3N(CCCCCO)C(=O)[C@]4(C)C2C(=O)O1 (stereo not given in full)	0.925	-0.153	0.648	0.4 (inactive)	-1.04	-0.798	-1.24	-0.888	-1.98	-0.497
O=C(N1CCCCC1)[C@@]1(CCS(=O)(=O)c2ccccc2)COC(c2ccc(OCCCO)cc2)=N1	1.38	1.12	1.21	1.74 (inactive)	0.96	1.02	-0.075	0.348	0.495	1.21
COCCCNC(=O)[C@@]1(Sc2ccc(C)cc2)CC(=O)N(C2CCCCC2)[C@@H]1c1ccc(CO)cc1	0.0677	0.196	0.899	-0.397 (inactive)	0.229	-0.823	-0.687	-1.1	-1.65	0.446
O=C(NCC(F)(F)F)[C@@H]1c2ccccc2C(=O)N(Cc2cc(F)cc(C(F)(F)F)c2)[C@H]1c1ccc(CO)cc1	0.251	-0.0632	0.941	0.408 (inactive)	-0.788	-0.587	-1.12	-1.29	-1.39	-0.53
CN(C)C(=O)[C@@]1(CCS(=O)(=O)c2ccccc2)N=C(c2ccc(OCCCO)cc2)O[C@H]1c1ccccc1	1.32	0.415	0.854	2.27 (inactive)	0.961	1.29	-0.806	0.455	-0.94	0.54
CC(C)C(=C=CC[C@H](O)c1cccc(OCCO)c1)C[C@H](O)c1cc(Cl)cc(Cl)c1O	0.507	-0.217	0.0419	-0.747 (inactive)	1.43	0.0728	-0.388	0.544	-0.0693	0.346
C=CCOC(=O)[C@H]1[C@@H]2C(=O)O[C@@H](c3ccccc3)[C@@H](c3ccccc3)N2[C@@H](c2ccc(OCCOC(=O)[C@@H]3C[C@@H]4C(=O)N[C@@H](CCCCN(C)C)C(=O)N4[C@@H]3c3ccc(O)cc3)cc2)[C@]12C(=O)Nc1ccccc12	0.913	0.173	0.0016	-0.311 (inactive)	1.03	1.32	0.961	1.43	1.27	-0.471
CC[C@H]1C2=C3C(CC[C@H]4C(OCc5ccc(F)cc5C(F)(F)F)OC[C@](C)([C@@H]34)N(C(=O)OC(C)(C)C)C2)C(COC)C1COC (stereo not given in full)	-0.0539	0.222	0.475	0.477 (inactive)	-0.0147	-0.652	-0.52	0.269	-0.384	0.561
C[C@@H]1ON(c2ccc(C(=O)OC(C)(C)C)cc2)[C@H](c2ccc(O)cc2)[C@H]1C(=O)N1C(=O)OC[C@H]1Cc1ccccc1	0.632	0.0187	-0.369	0.121 (inactive)	0.663	1.06	0.365	0.431	0.449	-0.0851
CN(C)C(=O)[C@]1(CCS(=O)(=O)c2ccccc2)N=C(c2ccc(OCCCO)cc2)O[C@@H]1c1ccccc1N=[N+]=[N-]	1.78	0.774	0.923	-2.08 (inactive)	1.42	0.581	0.564	1.45	0.553	1.33
CCOC(=O)C[C@H]1[C@H](OC(=O)c2ccccc2-c2ccccc2)[C@@H](NC(=O)C2CCCCC2)c2cc(OCCCO)ccc2N1C(=O)Cc1ccc(OC)cc1	-0.0395	-0.189	0.0017	-0.0496 (inactive)	0.0134	-0.625	0.0178	0.138	-0.259	0.489
Cc1ccc(S[C@]2(C(=O)NCC(F)(F)F)CC(=O)N(Cc3ccccc3)[C@@H]2c2ccc(CO)cc2I)cc1	1.37	0.307	0.264	-0.432 (inactive)	-0.376	-0.342	-0.592	-0.507	-0.813	0.548

Structure (SMILES)	composite z-score [1]	composite z-score [2]	composite z-score [3]	z-score [4]	composite z-score [5]	composite z-score [6]	composite z-score [7]	composite z-score [8]	composite z-score [9]	composite z-score [10]
C=C(COC)/C(=C/C[C@H](OC(C)=O)c1ccc(OCCO)cc1)c1cc(C(=O)OC)ccc1OC	1.38	0.0841	-0.24	-0.195 (inactive)	1.48	0.416	0.148	0.924	0.468	0.72
COC(=O)[C@@]1(Cc2ccc(F)cc2)[C@H]2c3cc(C(=O)N(C)C)n(CCc4ccc(O)c(OC)c4)c3C[C@H]2CN1C(=O)c1ccccc1	0.0736	2.29	0.884	0.655 (inactive)	1.05	0.776	1.45	0.62	0.399	0.366
C=C(COC)/C(=C/C[C@H](OC(=O)c1ccncc1)c1ccccc1OCCO)c1cnc2ccccc2c1	1.32	0.29	-0.627	0.321 (inactive)	1.45	1.32	0.788	1.48	0.864	1.54
COC(=O)[C@@]1(Cc2ccc(F)cc2)[C@H]2c3cc(C(=O)N4CCCC4)n(CCc4ccc(O)c(O)c4)c3C[C@H]2CN1C(=O)c1ccccc1	0.391	1.8	1.04	-2.62 (inactive)	-0.206	-1.73	-0.0942	-0.457	-0.359	1.1
COCC1=C2[C@@H](CCc3ccccc3)OB(O)C[C@@H]2[C@@H]2C(=O)C=CC(=O)[C@@H]2C1	0.367	-0.0473	-0.0343	1.2 (inactive)	0.378	0.679	0.149	0.647	0.489	0.27
C=CCOC(=O)[C@H]1[C@@H]2C(=O)O[C@@H](c3ccccc3)[C@@H](c3ccccc3)N2[C@@H](c2ccc(OCCOC(=O)[C@H]3C[C@H]4C(=O)N[C@@H](CCCCNC(C)=O)C(=O)N4[C@H]3c3ccc(O)cc3)cc2)[C@]12C(=O)Nc1ccccc12	0.611	0.258	0.493	-1.18 (inactive)	0.776	1.28	0.915	0.932	1.31	0.351
O=C1O[C@@H](c2ccccc2)[C@@H](c2ccccc2)N2[C@@H](c3ccc(O)cc3)[C@]3(C(=O)Nc4ccc(C#CC5(O)CCCCCC5)cc43)[C@@H](C(=O)NC[C@H](O)c3ccccc3)[C@H]12	1.29	-0.171	0.467	-0.55 (inactive)	-0.174	0.791	-0.568	-0.442	-0.505	-0.357
COc1ccc([Si](C)(C)[C@@H]2[C@@H](CC(=O)N(CCO)Cc3ccccc3)O[C@]3(C(=O)N(Cc4cccc(N5C(=O)c6cccc7cccc5c67)c4)c4ccccc43)[C@H]2C)cc1	1.5	-0.277	0.246	-1.11 (inactive)	0.0691	-0.727	0.412	1.4	0.816	0.539
CC(=O)c1ccc(C(O)C2C=CC3C(=O)N(c4ccccc4)C(=O)C3N2Nc2ccc(C#N)cc2)cc1 (stereo not given)	0.45	0.204	0.764	0.744 (inactive)	-0.0433	0.582	0.262	0.133	-0.594	0.443
O=C1N(Cc2ccccc2)c2ccccc2[C@@H]2OC(c3ccc(OCCCO)cc3)=N[C@]12Cc1ccccc1	0.959	0.659	1	-0.0483 (inactive)	0.504	0.852	0.224	0.61	0.0877	1.13
[N-]=[N+]=NCc1ccccc1C[C@]1(C(N)=O)N=C(c2ccc(OCCCO)cc2)O[C@H]1c1ccccc1	1	0.774	0.827	-0.0612 (inactive)	0.703	0.854	-1.17	-0.188	-1.14	-0.0778
CCOC(=O)C[C@H]1[C@H](OC(=O)Cc2ccc3c(c2)OCO3)[C@@H](NC(=O)Cc2ccc(OC)cc2)c2cc(OCCCO)ccc2N1C(=O)c1ccc2ccccc2n1	0.0382	-0.189	-0.265	-0.95 (inactive)	0.355	0.415	0.516	-0.114	0.567	0.825
COCCOC(=O)N1C(=O)[C@@]2(c3cc(C#CCCO)ccc31)[C@H](c1ccccc1OCCO)N1[C@H](c3ccccc3)[C@H](c3ccccc3)OC(=O)[C@H]1[C@@H]2C(=O)Nc1nc2ccccc2s1	1.5	0.95	0.856	-0.713 (inactive)	0.689	1.2	0.397	0.966	0.635	0.46
COCCOC(=O)N1C(=O)[C@@]2(c3cc(C#Cc4ccc(OC)cc4)ccc31)[C@H](c1ccc(O)cc1)N1[C@H](c3ccccc3)[C@H](c3ccccc3)OC(=O)[C@H]1[C@@H]2C(=O)N1CCCCCCC1	0.447	1.81	1.36	1.5 (inactive)	0.506	-0.151	-0.191	0.859	0.423	1.31
CCCCC=C[C@@H](NC(=O)c1ccc(-c2ccccc2)cc1)c1ccccc1	0.379	0.0006	0.087	2.94 (inactive)	0.462	1.08	0.0139	-0.203	0.381	0.183
